From PubChem
Giardia FBPA inh = Giardia lamblia aldolase inhibition | A8B2U2 | purified Giardia FBPA | Potency, µM (doses to about 59.6 µM), for the others: top-dose activity, negative = inhibition, actives largely listed as inhibitors | 290,000 compounds, 0.71% hits | AID 2451; note: potency is the fitted concentration of half-maximal effect; % is set by controls: 0 for no effect and ±100 for the full control effect; nearly all actives have a fitted effect of over 55% in size
Target sequence (A8B2U2 whole entry, looked up): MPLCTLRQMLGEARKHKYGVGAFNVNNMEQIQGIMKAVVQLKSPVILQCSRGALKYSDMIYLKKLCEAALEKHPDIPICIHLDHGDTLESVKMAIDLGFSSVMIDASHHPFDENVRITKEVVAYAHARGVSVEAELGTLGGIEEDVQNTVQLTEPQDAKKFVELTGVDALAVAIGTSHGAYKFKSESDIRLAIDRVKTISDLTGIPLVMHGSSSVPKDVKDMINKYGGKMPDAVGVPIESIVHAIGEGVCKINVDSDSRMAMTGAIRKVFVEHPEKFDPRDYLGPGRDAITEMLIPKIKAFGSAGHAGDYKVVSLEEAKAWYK
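40 nM FBPA preincubated 10 min at RT with compound (up to 57.5 uM final), then substrate plus GAPDH/TPI/NAD/arsenate coupling and diaphorase/resazurin added. Fluorescence read after 20 min at RT, 525/598 nm.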
Cycloheximide cs = counter-screen hit for Shiga toxin inhibitors, cycloheximide; cell reporter, cycloheximide protein synthesis inhibition counterscreen; max response, %; 300,000 compounds, 12% hits; AID 2314; in the data active = max response mostly above about 13%, no sharp cut-off; inactive = mostly below about 14%; note: read at 38.3 µM for the half of the compounds with a filed dose; 0% is about no effect
LmPK inh = LmPK (Leishmania mexicana) enzyme inhibition; Potency, µM (top dose mostly 57.5 µM), inactives show top-dose activity change, negative = inhibition, actives largely listed as inhibitors; purified LmPK, Kinase-Glo ATP luminescence, 1 h; AID 1721; 290,000 compounds, 0.37% hits; note: potency is the fitted concentration of half-maximal effect; % is set by controls: 0 for no effect and ±100 for the full control effect
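Purified LmPK (0.1 nM) with 0.5 mM PEP and 0.1 mM ADP in imidazole buffer pH 7.2 with MgCl2/KCl, 1 h at room temperature. ATP formed was read by luciferase luminescence and normalized to no-enzyme and uninhibited controls.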
Shiga inhibitor = Shiga toxin inhibition. inhibition, % at 38.7 µM. AID 2315. Vero cells, Shiga toxin protein synthesis inhibition reporter. 290,000 compounds, 9.2% hits; in the data active = inhibition mostly above about 28%, no sharp cut-off; inactive = mostly below about 43%; note: 0% is about no effect
Tb PYK inh = inhibitors of Trypanosoma brucei pyruvate kinase | Q57TT1 | TbPYK enzyme, Kinase-Glo Plus ATP luminescence, 45 min | Potency, µM (top dose mostly 76.8 µM), for inactives: at the highest dose activity, negative = inhibition, most hits filed as inhibitors | 410,000 compounds, 0.12% hits | AID 624173; note: potency is the fitted concentration of half-maximal effect; % is set by controls: 0 for no effect and ±100 for the full control effect; nearly all actives have a fitted effect of over 50% in size
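ADP (130 uM final) triggers the TbPYK reaction after compound addition; incubation is 45 min at room temperature. Kinase-Glo Plus is then added and luminescence imaged. Normalized data are fitted to concentration-effect curves.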
RE007 growth inh = less growth of the S. pombe RE007 Vpr strain; S. pombe RE007 Vpr strain, BacTiter-Glo ATP luminescence, 24 h; Potency, µM (top dose mostly 92.2 µM), without a hit: at the top dose activity change, negative = less growth, actives largely listed as inhibitors; 360,000 compounds, 0.21% hits; AID 651644; active = well fitted falling curve with a large enough effect; inconclusive = small, poorly fitted or top-dose-only effect; inactive = no such curve, though single readings can be large or run the other way; note: potency is the fitted concentration of half-maximal effect; % is set by controls: 0 for no effect and ±100 for the full control effect; nearly all actives have a fitted effect of over 50% in size
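Fission yeast strain RE007, carrying one chromosomally integrated HIV-1 vpr copy, was seeded at OD 0.01 in PMG+AL medium with 23 nL pinned compound. After 24 h at 30 °C and 99% humidity, viability was read by BacTiter-Glo luminescence.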
Numbers without * were called inactive; ? = inconclusive; / = no result given; + = active, no number; [ ] = another dose, or the depositor's remark. Only a selection was taken, and hits are over-represented in it overall. Unless noted, calls come from the whole dose curve; as a rule, active = well fitted curve in the direction sought with a large enough effect; inconclusive = small, poorly fitted or top-dose-only effect, or another doubt; inactive = no such curve, though single readings can be large; an effect the other way counts as inactive or inconclusive.

SMILES	Giardia FBPA inh	Cycloheximide cs	LmPK inh	Shiga inhibitor	Tb PYK inh	RE007 growth inh
O=S(=O)(c1cccc(C(F)(F)F)c1)N1CCN(S(=O)(=O)c2ccc3c(c2)OCCO3)CC1	/	-5	/	-4	-2%	/
Cc1ccc(-n2[nH]c(C)c(/C=N/NC(=O)c3ccc(O)cc3O)c2=O)cc1	5%	25*	-2%	73*	1%	-24%
COc1ccc(C(=O)Nc2ccc(Cl)c(Cl)c2)c(OC)n1	-6%	21*	3%	45*	-12%	-8%
C[C@@H]1NC(=O)/C(=C\c2ccccc2Br)NC1=O	2%	-2	-4%	-7	-1%	-15%
Cc1ccc(NC(=O)c2cnn(-c3ccccc3)c2C)cc1C	-20%	16	-8%	39	-11%	5%
Cc1cccc2nc(CSCc3ccco3)cn12	?	31*	-18%	82*	6%	-7%
CC(C)[C@H](NC(=O)OC(C)(C)C)C(=O)N1CCC(C(=O)N[C@@H](C)C(=O)Nc2ccc(F)cc2)CC1	-6%	-2	-5%	33	4%	-9%
O=[N+]([O-])c1cc(/C=N/N2CCCCC2)ccc1Cl	-3%	18*	0%	72*	-4%	-1%
COc1ccc(S(=O)(=O)N2Cc3ccccc3CC2C(=O)Nc2nccs2)cc1 (configuration not stated)	-7%	29*	1%	75*	3%	-8%
COc1ccc(CNC(=O)CN2C(=O)CSc3ccc(S(=O)(=O)N4CCCC4)cc32)cc1	/	/	/	/	1%	/
Cn1ccc(C(=O)N/N=C/c2c[nH]c3ccccc23)n1	4%	45*	0%	59*	2%	0%
COc1ccc(CC(=O)N2CCc3ccccc32)cc1	2%	31*	1%	80*	1%	-21%
Cc1ccc(NC(=O)COc2ccc(Br)cc2CO)cc1	-5%	26*	-3%	69	6%	-12%
CCOc1cccc(C(=O)Nc2cccc(C(C)=O)c2)c1	-1%	40*	-2%	68*	-2%	-10%
CC(C)(C)c1ccc(-c2nc(C#N)c(NCCCn3ccnc3)o2)cc1	-1%	9	6%	10	-4%	5%
Cc1cc(C)cc(NC(=O)c2ccc3c(O)c(S(=O)(=O)c4ccccc4)c(=O)[nH]c3c2)c1	/	/	/	/	-4%	/
O=C1CN2CCC1C/C2=C\c1ccnc2c(Cl)cccc12 (configuration not stated)	4%	7	0%	-10	-3%	/
Cc1[nH][nH]c(=O)c1C(c1ccc(-c2ccc(Cl)c(C(=O)O)c2)o1)c1c(C)[nH][nH]c1=O	7.1µM*	-2	0%	12	-17%	-28%
CC(=O)Nc1nc2ccccc2[nH]1	2%	-3	-1%	5	6%	-12%
COc1ccc(C(=O)CC(=O)c2ccccc2O)cc1	-11%	39*	2%	/	1%	-17%
CCOC(=O)N/N=C1/C[C@@H](O)[C@@H](O)[C@@H]2[C@@H]3C(=O)N(C4CCCCC4)C(=O)[C@H]3CC[C@@H]12	2%[12.9 µM]	/	/	/	/	/
Cc1nc2c(ccc3c2ccc2nc(C)sc23)s1	-3%	23	-3%	71*	3%	1%
Cn1cc(Cl)cc(C(=O)Nc2ccccc2)c1=O	5%	34*	-8%	59*	-2%	-14%
Nc1ccc(Cl)c(NC(=O)c2cccs2)c1	-29%	16*	-3%	+	-9%	-18%
O=C(OCC(=O)N1CCCCC1)c1ccccc1SCC(=O)N1CCCCC1	8%	20*	-3%	31	-1%	3%
SMILES	Giardia FBPA inh	Cycloheximide cs	LmPK inh	Shiga inhibitor	Tb PYK inh	RE007 growth inh
O=C(COC(=O)c1cc2ccccc2cc1O)NC1CCCCC1	/	/	/	/	0%	-5%
CCCCNC(=O)COCc1cc(-c2ccc3c(c2)OCO3)on1	2%	12	0%	47*	-2%	7%
C/C(=N/NC(=O)c1ccco1)c1cccc(NC(=O)c2ccc(C)o2)c1	-1%	41*	0%	122*	6%	-7%
Cc1c(/C=N\NC(=O)c2csc3ccccc23)cnn1C	-4%	11	-5%	27*	2%	4%
COC(=O)c1ccc(C(NC(=O)OCc2ccccc2)/C(C)=C/[C@@H](C)C(=O)N2CCN(C)CC2)cc1 (some centres not stated)	-1%	/	/	/	/	/
CCCNC(=O)C1(C)CCCN(Cc2ccc(Oc3ccccc3)cc2)C1 (configuration not stated)	/	/	/	/	6%	-3%[18.4 µM]
Cc1ccc(NC(=O)NNC(=O)c2cccs2)cc1	3%	17*	3%	38*	4%	-23%
Cn1c(=O)c2cc(NC(=O)CCc3ccc4c(c3)OCO4)ccc2n1Cc1ccc(F)cc1	/	/	/	/	6%	7%
Cc1ccc(NC(=O)Cn2cc(C(=O)C3CC3)c3ccccc32)c(C)c1	4%	33*	2%	36*	-12%	-15%
CCc1nc2ccc(C(=O)NC(C)(C)C)cn2c1N(CC)Cc1cccc(Br)c1	/	/	/	/	5%	-26%
CCOC(=O)c1csc(NC(=O)c2ccc(S(=O)(=O)N(C)C)cc2)n1	2%	-6	0%	8	-10%	-6%
Cc1cc(C(=O)CSc2nc3ccc(Cl)cc3[nH]2)c(C)n1Cc1ccco1	/	/	/	/	-12%	23%
Cc1cc(C(=O)CSc2cccc[n+]2[O-])c(C)n1-c1ccccc1	1%	47*	-5%	85*	-5%	-14%
Cc1cccc(NC(=O)C(=O)NCC(c2ccc3c(c2)OCO3)N2CCOCC2)c1C (configuration not stated)	/	/	/	/	2%	/
CCc1nc(Nc2ccc(F)c(Cl)c2)c2c3c(sc2n1)CCCC3	/	/	/	/	0%	/
COc1ccc(C(C(=O)NCc2ccccc2)n2c(=O)c(-c3ccco3)nc3ccccc32)cc1 (configuration not stated)	/	/	/	/	/	3%
COc1cc(CNc2nc3ccccc3s2)cc(OC)c1OC	2%	12	-7%	-7	2%	-18%
CCn1nc(C)c(CCN(C)C(=O)Nc2cc(C)cc(C)c2)c1C	/	/	/	/	-6%	/
CC(=O)c1ccc(NC(=O)CCc2c(C)nn(-c3ccc4nnc(C)n4n3)c2C)cc1	/	/	/	/	-1%	/
COc1cccc(N2CCN(C(=O)c3ccc4nc(N5CCCCC5)sc4c3)CC2)c1	-20%	77*	1%	109*	2%	11%
O=C(NCC(=O)N1CC(O)CC1C(=O)N1CC(O)CC1C(=O)OCc1ccccc1)OCc1ccccc1 (configuration not stated)	9%	20	2%	88*	2%	7%
COCCn1c(SCC(=O)Nc2ccc(F)c(Cl)c2)nc2c(oc3ccccc32)c1=O	/	/	/	/	-9%	/
COc1ccc(C(=O)CC(=O)c2ccccc2O)cc1OC	4%	34*	-2%	79*	-5%	6%
